According to PubChem BioAssay (NCATS):
Several values for one entry are separate records, joined by “and”; a condition that tells them apart may be missing. Equal values may be shown once. Inconclusive results are not listed. A number with no mark means an inactive call. Calls follow the shape of the full dose curve.

biological target: Bile acid receptor (Homo sapiens) (UniProt Q96RI1); test: qHTS assay for small molecule agonists of farnesoid X receptor signaling (AID 588527); settings: HEK293T FXR-UAS-bla, beta-lactamase ratio, 16 h; stronger effect = higher value;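 also: series mostly up to about 77 µM; 0% = vehicle basal and 100% = reference agonist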
From the text: NIH Chemical Genomics Center [NCGC] U.S. Environmental Protection Agency [EPA] National Institutes of Environmental Health Sciences [NIEHS] National Toxicology Program [NTP] NCGC Assay Overview The farnesoid-X-receptor (FXR), a nuclear hormone receptor is highly expressed in liver, intestine, kidney and adrenal cortex. Natural ligands of FXR are the bile acids (Cholic acid, Chenodeoxy cholic acid etc). It is an important regulator of diverse metabolic pathways, including the bile acid homeostasis, lipid and glucose metabolisms. FXR regulates the expression of target genes by binding either as a monomer or as a heterodimer with RXR (retinoid X receptor). As FXR regulates a large number of target genes involved in bile acid, lipoprotein and glucose metabolisms, it is a potential pharmacological target for bile acid and lipid disorders. Thus screening environmental chemicals on FXR signaling can be used for the studies focused on metabolic syndrome, hepatic and intestinal toxicity etc.
NCGC Assay Protocol Summary Using a beta-lactamase reporter-gene under control of Farnesoid X receptor (FXR) response element, a cell-based assay [GeneBLAzer FXR-UAS-bla assay developed by Invitrogen] was used to measure FXR ligands signaling. GeneBLAzer FXR-UAS-bla HEK293T cells were used with assay medium containing 10% dialyzed FBS. The assay was performed in clear bottom black Greiner 1536-well plates. Chenodeoxycholic acid and Guggulsterone were used in the screen as agonist and antagonist positive controls respectively. Library compounds were measured for their ability to stimulate the reporter gene activity. Compounds were screened in a titration series in 1536-well format. […] Data was normalized relative to Chenodeoxycholic acid control (100 uM, 100%), and DMSO only wells (basal, 0%). Concentration-response titration points for each compound were fitted to the Hill equation yielding concentrations of half-maximal stimulation (EC50) and maximal response (efficacy) values. qHTS protocol for FXR beta-lactamase assay in agonist mode [Step] [Parameter] [Value] [Description] 1. Reagent; 6 uL; 5000 cells/well 2. Incubation; 37 C for 5-7 hrs 3. Compounds; 23 nL; 0.59 nM to 92 uM 4. Controls (Chenodeoxycholic acid); 23 nL, - One column with dose response, start 200 uM, 1:2 dilutions in duplicates - Final concentrations of 100 uM and 60 uM in two columns 5. Incubation; 37 C for 16 hrs 6. Detection reagent; 1 uL of CCF4-dye 7. Incubation; RT for 2 hrs 8. Detection; Fluorescence; Envision plate reader

Sequence of Bile acid receptor (Homo sapiens) (Q96RI1 whole entry, looked up): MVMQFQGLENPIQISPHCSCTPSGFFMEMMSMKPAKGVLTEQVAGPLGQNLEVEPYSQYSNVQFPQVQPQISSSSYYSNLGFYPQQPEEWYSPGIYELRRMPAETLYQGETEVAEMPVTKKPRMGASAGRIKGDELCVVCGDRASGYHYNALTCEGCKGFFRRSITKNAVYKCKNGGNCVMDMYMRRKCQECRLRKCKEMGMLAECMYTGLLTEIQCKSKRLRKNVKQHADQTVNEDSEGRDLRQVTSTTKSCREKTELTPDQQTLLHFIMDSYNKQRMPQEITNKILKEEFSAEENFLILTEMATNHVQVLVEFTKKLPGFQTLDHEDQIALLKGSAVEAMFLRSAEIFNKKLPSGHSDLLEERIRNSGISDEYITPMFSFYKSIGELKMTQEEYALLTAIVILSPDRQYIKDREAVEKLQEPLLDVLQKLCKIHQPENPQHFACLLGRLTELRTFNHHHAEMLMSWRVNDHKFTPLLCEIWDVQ

Compound	activation
CC(C)OC(=O)C(C)(C)Oc1ccc(C(=O)c2ccc(Cl)cc2)cc1	2.77%
O=c1oc2ccccc2c(O)c1C(CC(O)c1ccc(-c2ccc(Br)cc2)cc1)c1ccccc1 (stereo not given)	-8.03%
C[C@]12C/C(=C/O)C(=O)C[C@@H]1CC[C@@H]1[C@@H]2CC[C@@]2(C)[C@H]1CC[C@]2(C)O	1.58%
O=c1[nH]c2ccccc2n1C1CCN(CCCC(c2ccc(F)cc2)c2ccc(F)cc2)CC1	-1.92%
N[C@@H](Cc1ccc(N(CCCl)CCCl)cc1)C(=O)O	0.124%
Nc1ccc(O)c(C(=O)O)c1	-5.01% and -0.178%
CN(C)CCC=C1c2ccccc2CCc2ccccc21	-2.7% and 0.944%
COc1cc2c(c(OC)c1OC)-c1ccc(OC)c(=O)cc1[C@@H](NC(C)=O)CC2	-2.29%
C=C(C)[C@H]1Cc2c(ccc3c2O[C@@H]2COc4cc(OC)c(OC)cc4[C@@H]2C3=O)O1	-1.33%
Cc1cc(SCc2sc(-c3ccc(C(F)(F)F)c(F)c3)nc2C)ccc1OCC(=O)O	-2.28%
Cc1ccccc1C(OCCN(C)C)c1ccccc1 (stereo not given)	-1.23%
CC(C)(C)CC(C)(C)c1ccc(O)cc1	3.19%
CNCC(O)c1ccc(O)cc1 (stereo not given)	-1.79%
COC1=CC(=O)C[C@@H](C)[C@]12Oc1c(Cl)c(OC)cc(OC)c1C2=O	0.423%
CCCCOCCOCCOCc1cc2c(cc1CCC)OCO2	1.08% and -5.21%
NC(=Nc1ccccc1)Nc1ccccc1	-1.85% and 0.0042%
CN(C)/N=N/c1nc[nH]c1C(N)=O	-3.3%
CN(C)CCOC(C)(c1ccccc1)c1ccccn1 (stereo not given)	-1.68%
Clc1ccc(COC(Cn2ccnc2)c2ccc(Cl)cc2Cl)cc1 (stereo not given)	9.99%
Cc1ccnc2c1NC(=O)c1cccnc1N2C1CC1	5.2%

Compound	activation
CC[C@H](C)C(=O)O[C@H]1C[C@@H](C)C=C2C=C[C@H](C)[C@H](CC[C@@H]3C[C@@H](O)CC(=O)O3)[C@H]21	-3.65%
CCCCNC(=O)NS(=O)(=O)c1ccc(C)cc1	0.0302% and 2.67%
Cc1cn([C@H]2C=C[C@@H](CO)O2)c(=O)[nH]c1=O	-2.48% and 1.31% and -0.393%
CC1=C(/C=C/C(C)=C/C=C/C(C)=C/C(=O)Nc2ccc(O)cc2)C(C)(C)CCC1	-5.41%
Oc1cccc2cccnc12	-3.45% and -4.35%
COc1ccc(Cl)cc1C(=O)NCCc1ccc(S(=O)(=O)NC(=O)NC2CCCCC2)cc1	0.916%
Cc1cn([C@H]2C[C@H](N=[N+]=[N-])[C@@H](CO)O2)c(=O)[nH]c1=O	-3.84%
O=c1[nH]cc(F)c(=O)[nH]1	-1.24%
OCCOc1ccccc1	0.0237% and -6.3% and -0.639%
CC(C)C(=O)Nc1ccc([N+](=O)[O-])c(C(F)(F)F)c1	-2.87% and 6.82%
CCC1(c2ccccc2)C(=O)NCNC1=O	-0.167% and -0.256%
CN(Cc1cnc2nc(N)nc(N)c2n1)c1ccc(C(=O)N[C@@H](CCC(=O)O)C(=O)O)cc1	-5.02%
Clc1ccc(C(c2ccccc2Cl)C(Cl)Cl)cc1 (stereo not given)	3.36%
C[C@H]1O[C@@H](O[C@H]2[C@@H](O)C[C@H](O[C@H]3[C@@H](O)C[C@H](O[C@H]4CC[C@@]5(C)[C@H](CC[C@@H]6[C@@H]5CC[C@]5(C)[C@@H](C7=CC(=O)OC7)CC[C@]65O)C4)O[C@@H]3C)O[C@@H]2C)C[C@H](O)[C@@H]1O	-2.75%
CCCN(CCC)S(=O)(=O)c1ccc(C(=O)O)cc1	-0.735% and 0.243%
O=C(CCCN1CCC(O)(c2ccc(Cl)cc2)CC1)c1ccc(F)cc1	-8.42%
CC1(C)NC(=O)N(c2ccc([N+](=O)[O-])c(C(F)(F)F)c2)C1=O	0.399%
CCn1cc(C(=O)O)c(=O)c2ccc(C)nc21	-0.319% and 0.585%
CCc1nc(N)nc(N)c1-c1ccc(Cl)cc1	-5.01% and -3.58%
C#C[C@]1(O)CC[C@H]2[C@@H]3CCC4=Cc5oncc5C[C@]4(C)[C@H]3CC[C@@]21C	-1.05%
